Tests used:
Assay in all cases: log2 ratio of Biotin-Ahx-Ub-VS probe labelling (fragment/DMSO); higher = less target engagement (more negative = stronger competition), active = hit call of the paper (q ≤ 0.05, log2 ratio ≤ -1)
Conditions in all cases: compound concentration: 200 uM; treatment time: 3 h
USP34 = USP34 (UniProt Q70CQ2)
Method in brief: (§1)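 Average log2 ratios of fragment over vehicle were obtained by unpaired t-test from global-median-normalised Spectronaut label-free quantities. Proteins with ≥2 unique peptides were included. HEK293T lysate (495 µg per sample) was treated in triplicate with fragment at 200 µM or vehicle for 3 h, then with Biotin-Ahx-Ub-VS at 0.5 µM final for 1 h, and labelled DUBs were NeutrAvidin-enriched and run by diaPASEF LC-MS/MS.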

USP36 = target: T1, USP36 (UniProt Q9P275)
T1 sequence (whole entry): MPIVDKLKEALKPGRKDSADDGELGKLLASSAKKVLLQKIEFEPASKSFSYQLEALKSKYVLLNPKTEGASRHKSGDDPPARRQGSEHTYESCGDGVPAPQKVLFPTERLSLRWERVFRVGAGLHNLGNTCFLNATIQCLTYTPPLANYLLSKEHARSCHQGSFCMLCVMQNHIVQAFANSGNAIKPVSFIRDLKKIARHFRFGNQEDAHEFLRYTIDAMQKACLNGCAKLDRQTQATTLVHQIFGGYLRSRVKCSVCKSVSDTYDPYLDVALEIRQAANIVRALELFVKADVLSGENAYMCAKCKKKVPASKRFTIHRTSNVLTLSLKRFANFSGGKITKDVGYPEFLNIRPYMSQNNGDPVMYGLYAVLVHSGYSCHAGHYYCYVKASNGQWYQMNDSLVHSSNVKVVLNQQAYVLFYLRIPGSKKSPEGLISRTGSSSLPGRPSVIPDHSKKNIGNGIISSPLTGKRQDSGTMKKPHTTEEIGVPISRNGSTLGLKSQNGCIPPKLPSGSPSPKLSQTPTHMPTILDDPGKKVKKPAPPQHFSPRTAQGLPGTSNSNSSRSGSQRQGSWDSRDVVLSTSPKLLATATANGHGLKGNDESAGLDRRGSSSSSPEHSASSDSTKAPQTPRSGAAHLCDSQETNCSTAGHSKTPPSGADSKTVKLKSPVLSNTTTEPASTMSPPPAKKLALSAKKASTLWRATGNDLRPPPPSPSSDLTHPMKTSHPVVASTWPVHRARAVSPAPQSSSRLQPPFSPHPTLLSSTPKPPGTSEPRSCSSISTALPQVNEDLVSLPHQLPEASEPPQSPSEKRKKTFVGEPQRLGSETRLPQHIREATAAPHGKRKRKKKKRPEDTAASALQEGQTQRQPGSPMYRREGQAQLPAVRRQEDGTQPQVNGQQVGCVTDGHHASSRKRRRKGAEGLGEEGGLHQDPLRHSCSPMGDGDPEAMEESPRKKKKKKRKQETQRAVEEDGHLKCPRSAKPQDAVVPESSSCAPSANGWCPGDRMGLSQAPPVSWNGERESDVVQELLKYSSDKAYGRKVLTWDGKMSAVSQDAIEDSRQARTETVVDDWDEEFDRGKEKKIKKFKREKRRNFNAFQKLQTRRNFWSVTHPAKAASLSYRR
Method in brief: as §1

USP38 = target: T2, USP38 (UniProt Q8NB14)
T2 sequence (whole entry): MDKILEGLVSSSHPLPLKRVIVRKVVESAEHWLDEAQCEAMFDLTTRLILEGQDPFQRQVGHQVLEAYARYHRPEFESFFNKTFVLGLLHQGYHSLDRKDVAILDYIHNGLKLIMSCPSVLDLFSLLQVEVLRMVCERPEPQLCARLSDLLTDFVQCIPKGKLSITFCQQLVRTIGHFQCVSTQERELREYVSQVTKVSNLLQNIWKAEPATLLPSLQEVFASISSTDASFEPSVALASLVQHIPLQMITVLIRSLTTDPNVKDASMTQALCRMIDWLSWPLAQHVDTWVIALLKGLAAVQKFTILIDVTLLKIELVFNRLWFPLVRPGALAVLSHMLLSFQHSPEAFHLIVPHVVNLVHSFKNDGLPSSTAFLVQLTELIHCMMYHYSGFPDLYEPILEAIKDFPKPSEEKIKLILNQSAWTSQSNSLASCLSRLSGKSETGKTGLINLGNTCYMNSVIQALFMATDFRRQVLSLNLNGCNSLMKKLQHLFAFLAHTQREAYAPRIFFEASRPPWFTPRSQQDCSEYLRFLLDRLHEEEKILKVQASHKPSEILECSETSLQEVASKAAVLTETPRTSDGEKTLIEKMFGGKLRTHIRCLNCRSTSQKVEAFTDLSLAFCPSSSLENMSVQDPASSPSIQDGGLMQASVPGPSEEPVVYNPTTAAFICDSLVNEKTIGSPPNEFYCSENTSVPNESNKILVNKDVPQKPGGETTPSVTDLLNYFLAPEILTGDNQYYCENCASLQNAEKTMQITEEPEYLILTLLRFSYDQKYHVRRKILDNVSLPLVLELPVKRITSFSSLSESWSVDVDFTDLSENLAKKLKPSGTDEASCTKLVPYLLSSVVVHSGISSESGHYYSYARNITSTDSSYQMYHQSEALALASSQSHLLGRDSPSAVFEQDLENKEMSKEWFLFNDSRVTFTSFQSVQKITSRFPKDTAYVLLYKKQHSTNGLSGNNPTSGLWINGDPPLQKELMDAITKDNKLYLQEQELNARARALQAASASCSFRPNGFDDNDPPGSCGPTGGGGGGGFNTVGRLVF
Method in brief: as §1

USP39 = target: T3, USP39 (UniProt Q53GS9)
T3 sequence (whole entry): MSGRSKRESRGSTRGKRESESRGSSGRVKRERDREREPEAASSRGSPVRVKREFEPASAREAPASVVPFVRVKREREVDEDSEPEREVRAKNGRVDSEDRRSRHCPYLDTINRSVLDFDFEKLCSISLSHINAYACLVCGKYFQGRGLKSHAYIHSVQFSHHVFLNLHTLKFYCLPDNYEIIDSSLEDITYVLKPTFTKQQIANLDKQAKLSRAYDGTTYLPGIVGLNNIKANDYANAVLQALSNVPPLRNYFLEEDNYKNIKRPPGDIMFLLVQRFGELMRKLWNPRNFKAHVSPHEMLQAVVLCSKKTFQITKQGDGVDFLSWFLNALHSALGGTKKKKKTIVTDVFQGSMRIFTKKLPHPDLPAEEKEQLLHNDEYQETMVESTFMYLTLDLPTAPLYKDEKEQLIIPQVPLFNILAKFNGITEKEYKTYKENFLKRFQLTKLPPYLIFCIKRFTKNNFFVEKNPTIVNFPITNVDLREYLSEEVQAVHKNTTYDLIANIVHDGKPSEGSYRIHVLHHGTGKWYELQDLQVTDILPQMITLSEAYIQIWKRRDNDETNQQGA
Method in brief: as §1

USP4 = target: T4, USP4 (UniProt Q13107)
T4 sequence (whole entry): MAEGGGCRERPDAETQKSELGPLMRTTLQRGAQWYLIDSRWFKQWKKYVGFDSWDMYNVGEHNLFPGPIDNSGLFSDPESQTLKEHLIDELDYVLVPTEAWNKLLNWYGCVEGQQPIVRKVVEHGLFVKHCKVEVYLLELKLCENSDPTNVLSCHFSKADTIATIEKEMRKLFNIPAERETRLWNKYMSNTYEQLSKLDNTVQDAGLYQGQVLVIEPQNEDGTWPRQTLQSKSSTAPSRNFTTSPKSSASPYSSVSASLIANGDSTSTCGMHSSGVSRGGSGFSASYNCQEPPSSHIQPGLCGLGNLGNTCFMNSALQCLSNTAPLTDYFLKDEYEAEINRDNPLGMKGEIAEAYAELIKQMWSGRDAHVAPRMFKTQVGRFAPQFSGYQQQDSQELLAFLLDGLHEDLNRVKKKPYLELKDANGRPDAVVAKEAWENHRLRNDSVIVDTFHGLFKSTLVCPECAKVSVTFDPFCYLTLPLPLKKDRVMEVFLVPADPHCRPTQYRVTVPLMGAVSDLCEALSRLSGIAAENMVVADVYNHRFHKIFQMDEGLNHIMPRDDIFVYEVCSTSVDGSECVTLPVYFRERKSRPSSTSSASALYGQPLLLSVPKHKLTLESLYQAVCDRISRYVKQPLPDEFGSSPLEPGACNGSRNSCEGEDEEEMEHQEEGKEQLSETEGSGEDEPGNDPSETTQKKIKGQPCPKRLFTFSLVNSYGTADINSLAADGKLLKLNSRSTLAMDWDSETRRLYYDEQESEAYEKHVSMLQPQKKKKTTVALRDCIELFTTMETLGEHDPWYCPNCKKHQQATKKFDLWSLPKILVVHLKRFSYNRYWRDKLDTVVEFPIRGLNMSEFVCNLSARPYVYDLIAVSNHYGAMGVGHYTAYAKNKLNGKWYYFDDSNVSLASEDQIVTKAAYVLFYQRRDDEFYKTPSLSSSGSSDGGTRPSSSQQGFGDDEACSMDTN
Method in brief: as §1

Measured: log2 ratio of Biotin-Ahx-Ub-VS probe labelling

USP34, sequence (Q70CQ2 whole entry, the tested form may be a part): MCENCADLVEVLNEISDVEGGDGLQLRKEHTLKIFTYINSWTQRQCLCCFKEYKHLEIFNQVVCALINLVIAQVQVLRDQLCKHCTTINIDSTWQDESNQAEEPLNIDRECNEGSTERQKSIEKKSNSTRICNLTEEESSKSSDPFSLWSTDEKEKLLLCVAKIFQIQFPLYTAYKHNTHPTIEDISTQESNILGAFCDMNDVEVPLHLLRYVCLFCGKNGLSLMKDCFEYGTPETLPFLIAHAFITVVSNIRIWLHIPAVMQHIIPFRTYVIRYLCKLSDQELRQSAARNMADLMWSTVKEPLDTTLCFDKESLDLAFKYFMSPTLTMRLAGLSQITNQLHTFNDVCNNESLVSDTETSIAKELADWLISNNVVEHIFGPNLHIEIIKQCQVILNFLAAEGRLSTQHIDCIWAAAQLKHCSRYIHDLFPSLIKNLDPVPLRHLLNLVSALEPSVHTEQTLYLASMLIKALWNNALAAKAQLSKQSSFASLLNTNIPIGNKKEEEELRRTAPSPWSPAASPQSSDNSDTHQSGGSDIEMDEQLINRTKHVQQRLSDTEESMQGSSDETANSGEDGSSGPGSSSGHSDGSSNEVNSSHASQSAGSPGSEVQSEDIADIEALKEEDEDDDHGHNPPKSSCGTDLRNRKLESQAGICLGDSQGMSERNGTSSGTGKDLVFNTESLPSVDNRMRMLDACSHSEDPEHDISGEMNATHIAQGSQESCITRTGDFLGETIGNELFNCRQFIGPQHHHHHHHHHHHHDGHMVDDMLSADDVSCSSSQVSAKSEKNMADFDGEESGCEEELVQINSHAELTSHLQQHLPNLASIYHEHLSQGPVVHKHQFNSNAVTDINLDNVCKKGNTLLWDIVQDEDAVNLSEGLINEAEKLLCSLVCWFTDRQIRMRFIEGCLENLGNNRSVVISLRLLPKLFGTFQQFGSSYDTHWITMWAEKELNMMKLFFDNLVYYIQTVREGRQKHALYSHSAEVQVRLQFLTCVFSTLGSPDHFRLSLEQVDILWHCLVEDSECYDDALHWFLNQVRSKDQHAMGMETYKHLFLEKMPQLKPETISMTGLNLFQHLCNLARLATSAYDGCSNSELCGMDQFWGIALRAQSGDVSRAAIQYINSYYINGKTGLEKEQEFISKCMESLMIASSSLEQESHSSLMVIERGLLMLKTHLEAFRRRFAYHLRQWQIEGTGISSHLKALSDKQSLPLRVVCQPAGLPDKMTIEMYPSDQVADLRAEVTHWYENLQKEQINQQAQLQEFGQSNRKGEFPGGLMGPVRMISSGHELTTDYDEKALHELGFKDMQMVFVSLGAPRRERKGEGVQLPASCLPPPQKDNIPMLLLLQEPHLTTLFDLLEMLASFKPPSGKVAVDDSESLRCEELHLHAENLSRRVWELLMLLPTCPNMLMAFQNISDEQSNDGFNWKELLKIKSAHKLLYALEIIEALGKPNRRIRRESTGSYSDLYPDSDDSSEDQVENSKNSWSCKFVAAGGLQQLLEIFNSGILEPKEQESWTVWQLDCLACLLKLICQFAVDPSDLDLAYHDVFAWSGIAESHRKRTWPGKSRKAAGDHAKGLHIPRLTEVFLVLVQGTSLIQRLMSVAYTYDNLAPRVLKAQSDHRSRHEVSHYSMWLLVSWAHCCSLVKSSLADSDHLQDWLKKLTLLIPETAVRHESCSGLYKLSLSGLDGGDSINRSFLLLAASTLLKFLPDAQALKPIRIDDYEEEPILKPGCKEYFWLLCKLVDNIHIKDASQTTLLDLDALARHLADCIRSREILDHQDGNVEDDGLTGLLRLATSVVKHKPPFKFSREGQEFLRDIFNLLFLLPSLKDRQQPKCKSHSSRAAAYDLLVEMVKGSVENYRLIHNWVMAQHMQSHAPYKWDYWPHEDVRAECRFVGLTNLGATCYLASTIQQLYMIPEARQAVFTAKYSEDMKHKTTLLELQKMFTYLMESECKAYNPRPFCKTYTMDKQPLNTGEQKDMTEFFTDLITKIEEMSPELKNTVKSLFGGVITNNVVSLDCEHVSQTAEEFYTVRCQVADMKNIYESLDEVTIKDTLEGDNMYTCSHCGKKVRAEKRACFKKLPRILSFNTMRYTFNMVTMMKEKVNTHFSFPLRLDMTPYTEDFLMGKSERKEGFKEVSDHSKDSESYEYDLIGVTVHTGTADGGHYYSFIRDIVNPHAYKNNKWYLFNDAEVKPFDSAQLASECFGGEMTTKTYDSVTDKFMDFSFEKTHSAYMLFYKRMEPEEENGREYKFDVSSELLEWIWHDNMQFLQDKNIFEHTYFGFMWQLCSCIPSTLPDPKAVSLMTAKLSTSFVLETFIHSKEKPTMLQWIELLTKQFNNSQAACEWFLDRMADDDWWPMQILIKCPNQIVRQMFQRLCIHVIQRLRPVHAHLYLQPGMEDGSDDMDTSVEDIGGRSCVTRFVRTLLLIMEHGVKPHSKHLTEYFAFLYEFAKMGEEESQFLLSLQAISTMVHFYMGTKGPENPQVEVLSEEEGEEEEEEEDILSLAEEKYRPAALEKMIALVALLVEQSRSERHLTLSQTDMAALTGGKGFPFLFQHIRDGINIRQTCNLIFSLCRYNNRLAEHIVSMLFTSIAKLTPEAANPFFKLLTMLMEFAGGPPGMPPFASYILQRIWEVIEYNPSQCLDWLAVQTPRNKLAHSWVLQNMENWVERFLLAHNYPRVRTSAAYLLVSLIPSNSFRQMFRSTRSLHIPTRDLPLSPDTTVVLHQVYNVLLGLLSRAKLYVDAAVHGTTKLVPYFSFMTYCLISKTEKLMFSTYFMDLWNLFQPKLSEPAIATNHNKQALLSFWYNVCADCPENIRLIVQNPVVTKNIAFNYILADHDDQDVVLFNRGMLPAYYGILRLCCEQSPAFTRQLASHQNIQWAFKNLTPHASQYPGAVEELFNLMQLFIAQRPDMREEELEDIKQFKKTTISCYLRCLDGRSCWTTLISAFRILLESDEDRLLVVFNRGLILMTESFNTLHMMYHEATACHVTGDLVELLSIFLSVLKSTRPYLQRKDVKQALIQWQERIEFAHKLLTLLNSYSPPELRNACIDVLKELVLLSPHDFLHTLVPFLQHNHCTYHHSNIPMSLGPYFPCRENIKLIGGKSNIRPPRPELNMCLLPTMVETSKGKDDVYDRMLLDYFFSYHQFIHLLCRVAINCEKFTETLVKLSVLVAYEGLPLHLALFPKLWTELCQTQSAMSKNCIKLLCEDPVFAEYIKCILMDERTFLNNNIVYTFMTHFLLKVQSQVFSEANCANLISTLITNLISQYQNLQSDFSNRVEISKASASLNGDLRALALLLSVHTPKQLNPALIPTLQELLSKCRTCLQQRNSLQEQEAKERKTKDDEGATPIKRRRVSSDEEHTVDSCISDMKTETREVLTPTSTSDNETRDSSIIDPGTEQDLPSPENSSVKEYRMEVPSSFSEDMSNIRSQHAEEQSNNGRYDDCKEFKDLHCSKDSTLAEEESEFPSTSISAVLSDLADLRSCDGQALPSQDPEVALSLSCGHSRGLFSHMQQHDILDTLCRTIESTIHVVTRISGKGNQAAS

Cc1cccn2cc(CCNC(=O)CCl)nc12.Cl
inactive: USP34 -0.083 | USP36 -0.0485 | USP38 -0.247 | USP39 -0.319 | USP4 -0.12

Reference: the supplement of paper PMC11732987, “Enantioselective OTUD7B fragment discovery through chemoproteomics screening and high-throughput optimisation” (Communications Chemistry, 2025)
